# Experimental data published in PubChem BioAssay (EPA / NIEHS).
# Where “and” joins values, the source holds several entries; their conditions need not be identical. Equal entries are not always repeated. Results filed as inconclusive are left out. Some compounds were tested as several samples or in several runs, with calls that do not always agree. Calls of active or inactive are those of the source. How the source made its calls, unless noted: active means hit-call score of the fitted dose curve at least 0.9, where 1 is the maximum; inactive means score below 0.9.
# How the values were obtained:
# [1] = read-out: Monokine induced gamma interferon (MIG), CXCL9 (gene 4283); assay: BSK_KF3CT_MIG: BioMAP Diversity Plus: KF3CT Assay for Monokine induced gamma interferon (MIG) Biomarker Activity (AID 2284248); conditions: primary human keratinocytes with fibroblasts
# Summary of the method: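 KF3CT system: keratinocyte/fibroblast co-culture, 24 h post-dose, MIG by ELISA; activity vs DMSO, positive fitting direction.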
# [2] = read-out: Collagen I, COL1A1 (gene 1277); assay: BSK_hDFCGF_CollagenI: BioMAP Diversity Plus: hDFCGF Assay for Collagen I Biomarker Activity (AID 2284250); conditions: primary human foreskin fibroblasts
# Summary of the method: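 Cells were primary human foreskin fibroblasts treated for 24 h. Collagen I levels were then determined by ELISA and compared against DMSO controls.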
# [3] = read-out: Interferon-inducible T-cell alpha chemoattractant (ITAC), CXCL11 (gene 6373); assay: BSK_hDFCGF_ITAC: BioMAP Diversity Plus: hDFCGF Assay for Interferon-inducible T-cell alpha chemoattractant (ITAC) Biomarker Activity (AID 2284251); conditions: primary human foreskin fibroblasts
# Summary of the method: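 Primary human foreskin fibroblasts (hDFCGF system) treated for 24 h; I-TAC quantified by ELISA. Gain-direction fitting versus DMSO; parallel SRB staining of total protein flagged overt cytotoxicity.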
# [4] = read-out: Plasminogen activator inhibitor-1 (PAI1), SERPINE1 (gene 5054); assay: BSK_KF3CT_PAI1: BioMAP Diversity Plus: KF3CT Assay for Plasminogen activator inhibitor-1 (PAI1) Biomarker Activity (AID 2284252); conditions: primary human keratinocytes with fibroblasts
# Summary of the method: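 Signal is PAI-1 detected by ELISA in a human skin-derived keratinocyte/fibroblast co-culture, 24 h after dosing; DMSO served as negative control and baseline.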
# [5] = read-out: Interleukin-8 (IL8), CXCL8 (gene 3576); assay: BSK_KF3CT_IL8: BioMAP Diversity Plus: KF3CT Assay for Interleukin-8 (IL8) Biomarker Activity (AID 2284254); conditions: primary human keratinocytes with fibroblasts
# Summary of the method: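 Chemicals were added to co-cultured human keratinocytes and foreskin fibroblasts, incubated 24 h, then IL-8 was quantified by ELISA. Cytotoxicity was tracked by sulforhodamine B total-protein staining in parallel cultures.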
# [6] = read-out: Intercellular Adhesion Molecule 1 (ICAM1), ICAM1 (gene 3383); assay: BSK_BE3C_ICAM1: BioMAP Diversity Plus: BE3C Assay for Intercellular Adhesion Molecule 1 (ICAM1) Biomarker Activity (AID 2284278); conditions: primary human bronchial epithelial cells;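 further: cell-surface ICAM-1 protein level quantified by ELISA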
# Summary of the method: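 Measured by ELISA: ICAM-1 expressed by primary human bronchial epithelial cells 24 h after compound treatment, with upward-direction fitting versus DMSO vehicle.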
# [7] = read-out: Interferon-inducible T-cell alpha chemoattractant (ITAC), CXCL11 (gene 6373); assay: BSK_BE3C_ITAC: BioMAP Diversity Plus: BE3C Assay for Interferon-inducible T-cell alpha chemoattractant (ITAC) Biomarker Activity (AID 2284279); conditions: primary human bronchial epithelial cells
# Summary of the method: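 BE3C cells (human primary bronchial epithelium), 24 h compound exposure, I-TAC by ELISA, DMSO = negative control/baseline, positive fitting direction.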
# [8] = read-out: Collagen I, COL1A1 (gene 1277); assay: BSK_MyoF_CollagenI: BioMAP Diversity Plus: MyoF Assay for Collagen I Biomarker Activity (AID 2284238); conditions: primary human lung fibroblasts
# Summary of the method: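 Lung fibroblasts (human primary) dosed, 24 h; Collagen I by ELISA; positive-direction fit vs DMSO control. Parallel SRB total-protein staining (0.1% SRB, 10% TCA fixation, 560 nm) flags overt cytotoxicity.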
# [9] = read-out: Actin alpha 1 (ACTA1), ACTA1 (gene 58); assay: BSK_MyoF_ACTA1: BioMAP Diversity Plus: MyoF Assay for Actin alpha 1 (ACTA1) Biomarker Activity (AID 2284244); conditions: primary human lung fibroblasts
# Summary of the method: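 Measured by ELISA: alpha-smooth muscle actin in human primary lung fibroblasts 24 h after dosing, with DMSO as baseline and upward signal change as the fitted direction.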
# [10] = read-out: Interleukin 2 (IL2), IL2 (gene 3558); assay: BSK_BT_xIL2: BioMAP Diversity Plus: BT Assay for Interleukin 2 (IL2) Biomarker Activity (AID 2284245); conditions: primary human B cells with PBMC
# Summary of the method: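 Secreted interleukin-2 from human B cell/PBMC co-cultures, measured 24 h post-dosing by Luminex multiplex immunoassay. Upward-direction curve fitting against DMSO baseline.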
# [11] = read-out: Basic fibroblast growth factor (bFGF), FGF2 (gene 2247); assay: BSK_MyoF_bFGF: BioMAP Diversity Plus: MyoF Assay for Basic fibroblast growth factor (bFGF) Biomarker Activity (AID 2284246); conditions: primary human lung fibroblasts
# Summary of the method: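 In this multiplexed cell system, lung fibroblasts (human primary) receive test chemical for 24 h before ELISA detection of bFGF; DMSO defines baseline and the analysis direction is positive.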
# [12] = read-out: Collagen IV, COL4A1 (gene 1282); assay: BSK_MyoF_CollagenIV: BioMAP Diversity Plus: MyoF Assay for Collagen IV Biomarker Activity (AID 2284247); conditions: primary human lung fibroblasts
# Summary of the method: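 Activity is scored as a signal increase over DMSO in an ELISA for Collagen IV, measured on human lung fibroblasts at 24 h after chemical treatment. Cytotoxicity is checked in parallel cultures by sulforhodamine B total-protein staining.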
# [13] = read-out: Plasminogen activator inhibitor-1 (PAI1), SERPINE1 (gene 5054); assay: BSK_MyoF_PAI1: BioMAP Diversity Plus: MyoF Assay for Plasminogen activator inhibitor-1 (PAI1) Biomarker Activity (AID 2284256); conditions: primary human lung fibroblasts;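 on outcome: PAI-1 protein level measured by ELISA in fibroblast cultures; PAI-1 read 24 h after compound addition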
# Summary of the method: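 Primary human lung fibroblasts are dosed and incubated 24 h. PAI-1 is then measured by ELISA, while parallel cultures undergo SRB staining for overt cytotoxicity. Increases over DMSO define activity.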
# [14] = read-out: Interleukin-8 (IL8), CXCL8 (gene 3576); assay: BSK_MyoF_IL8: BioMAP Diversity Plus: MyoF Assay for Interleukin-8 (IL8) Biomarker Activity (AID 2284261); conditions: primary human lung fibroblasts
# Summary of the method: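 IL-8 levels were measured by ELISA in human lung fibroblasts harvested 24 h after compound addition. Responses were analysed as gain of signal over the DMSO baseline.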
# Decorin, DCN (gene 1634) = assay: BSK_MyoF_Decorin: BioMAP Diversity Plus: MyoF Assay for Decorin Biomarker Activity (AID 2284265); conditions: primary human lung fibroblasts
# Summary of the method: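 Compound is added to lung fibroblast cultures; cells incubate 24 h; decorin is then measured by ELISA; the response is analysed upward against DMSO controls.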
# [15] = BSK_MyoF_SRB: Viability Assessment in the BioMAP Diversity Plus: MyoF Assay (AID 2284267); conditions: primary human lung fibroblasts;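 further: total protein by SRB absorbance in parallel cultures as cytotoxicity measure; cells assessed 24 h after compound addition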
# Summary of the method: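 Cytotoxicity in primary human lung fibroblasts is gauged by SRB total-protein staining 24 h after dosing, with DMSO as the negative control.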
# [16] = read-out: TIMP metallopeptidase inhibitor 1 (TIMP1), TIMP1 (gene 7076); assay: BSK_MyoF_TIMP1: BioMAP Diversity Plus: MyoF Assay for TIMP metallopeptidase inhibitor 1 (TIMP1) Biomarker Activity (AID 2284269); conditions: primary human lung fibroblasts
# Summary of the method: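 Fibroblasts from human lung are dosed with chemical, cultured 24 h, and assayed for TIMP-1 by ELISA. Increases over the DMSO baseline are scored, with SRB total-protein staining run in parallel for cytotoxicity.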
# [17] = CCTE_Mundy_HCI_hNP1_Casp3_7: CCTE's Caspase-Glo 3/7 Assay in human neuroprogenitor cells for Apoptosis, Mundy Lab (AID 2284240)
# Summary of the method: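 Luminescent caspase-3/7 readout, 26.5 h post-dose, in human neural progenitor cells from WA09 embryonic stem cells. Cells grew 40–44 h at 37 °C, 5% CO2 before chemical addition. Activity analysed as signal increase over DMSO baseline.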
# [18] = CCTE_Mundy_HCI_hNP1_CellTiter: CCTE's Cell Titer-Glo 2 Assay in human neuroprogenitor cells for Viability, Mundy Lab (AID 2284241; active means hit-call score of the fitted dose curve at least 0.9, where 1 is the maximum;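 on AC50: a hit is a drop in ATP luminescence versus DMSO meaning reduced viability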)
# Summary of the method: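 Viability read as luminescent ATP content (CellTiter-Glo, 30 min room temperature) twenty-four hours after dosing, relative to DMSO. Cells: WA09-derived hNP1 neuroprogenitors on poly-L-ornithine/laminin, plated 40 to 44 hours before chemical.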
smiles,measurement,setting,value
CC1(C)CCC[C@]2(C)[C@H]3CCO[C@]3(C)CC[C@@H]12,AC50,[1],36.6 µM (active) and 36.2 µM (active)
same,AC50,[2],18.7 µM (active)
same,outcome,[2],inactive
same,AC50,[3],30.5 µM (active) and 30.9 µM (active)
same,AC50,[4],34.7 µM (active) and 34.6 µM (active)
same,AC50,[5],36.8 µM (active) and 31.3 µM (active)
same,outcome,[6],inactive
same,outcome,[7],inactive
CCCCCCCCCCCCCCCC(=O)OC/C=C(C)/C=C/C=C(C)/C=C/C1=C(C)CCCC1(C)C,outcome,[8],inactive
same,outcome,[9],inactive
same,outcome,[10],inactive
same,outcome,[11],inactive
same,outcome,[12],inactive
same,outcome,[13],inactive
same,outcome,[14],inactive
same,outcome,"Decorin, DCN (gene 1634)",inactive
same,outcome,[15],inactive
same,outcome,[16],inactive
CC1(C)C2=CCCC(C)(C)[C@]23CC[C@H]1C3,AC50,[8],30.4 µM (active)
same,AC50,[9],30.9 µM (active)
same,outcome,[10],inactive
same,outcome,[11],inactive
same,outcome,[12],inactive
same,AC50,[13],35.3 µM (active)
same,outcome,[14],inactive
same,outcome,"Decorin, DCN (gene 1634)",inactive
same,AC50,[15],30.9 µM (active)
same,outcome,[16],inactive
COCCc1ccc(OCC(O)CNC(C)C)cc1 (centres undefined),outcome,[17],inactive
same,AC50,[18],2.98 µM (active)
COCCOCCOCCO,outcome,[17],inactive
same,outcome,[18],inactive
CN(c1nccc(=O)[nH]1)C1CCN(c2nc3ccccc3n2Cc2ccc(F)cc2)CC1,outcome,[8],inactive
same,outcome,[9],inactive
same,AC50,[10],9.2 µM (active)
same,outcome,[11],inactive
same,outcome,[12],inactive
same,outcome,[13],inactive
same,outcome,[14],inactive
same,outcome,"Decorin, DCN (gene 1634)",inactive
same,outcome,[15],inactive
same,outcome,[16],inactive
O=CN1CCOCC1,outcome,[1],inactive
same,outcome,[2],inactive
same,outcome,[3],inactive
same,outcome,[4],inactive
same,outcome,[5],inactive
same,outcome,[6],inactive
same,outcome,[7],inactive
O=C1c2ccccc2C(=O)c2c(O)ccc(O)c21,outcome,[8],inactive
same,outcome,[9],inactive
same,AC50,[10],3.97 µM (active)
same,outcome,[11],inactive
same,outcome,[12],inactive
same,outcome,[13],inactive
same,outcome,[14],inactive
same,outcome,"Decorin, DCN (gene 1634)",inactive
same,outcome,[15],inactive
same,outcome,[16],inactive
